Results filed as inconclusive are left out. Activity calls are given as the source filed them. Unless noted, the call rests on the fitted dose curve; in most records, active means well fitted curve in the direction sought with a large enough effect; inconclusive means small, poorly fitted or top-dose-only effect, or another doubt; inactive means no such curve, though single readings can be large; an effect the other way counts as inactive or inconclusive.
What was measured:
[1] = molecular target: ATP-dependent 6-phosphofructokinase (Trypanosoma brucei brucei) (UniProt O15648); experiment: qHTS Assay to Find Inhibitors of T. brucei phosphofructokinase: hit validation (AID 492961);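 further: luminescence reports ADP formed as PFK phosphorylates fructose-6-phosphate with ATP; on the % scale 0 is the no-effect control and ±100 the full control effect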
In short: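 Reaction: 0.1 M triethanolamine pH 8.0, 5 mM MgCl2, F6P 0.5 mM, ATP 0.1 mM, PFK 1.25 nM, 45 min RT. Read-out: ADP-Glo luminescence. Analysis: concentration-response fits, classed by r2 and efficacy.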

[2] = molecular target: Ubiquitin carboxyl-terminal hydrolase 1 (Homo sapiens) (UniProt O94782); experiment: Inhibitors of USP1/UAF1: Pilot qHTS (AID 504865);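 further: rhodamine fluorescence freed from ubiquitin-rhodamine substrate followed over time; top concentration of the series differs between compounds; on the % scale 0 is the no-effect control and ±100 the full control effect; nearly all actives have a fitted effect of over 35% in size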
In short: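 USP1/UAF1 complex (1nM) preincubated with compound 15 min at room temperature, then Ub-Rho substrate (150nM final) added. Fluorescence read kinetically at 480/540 nm, 6 reads every 60 seconds. Buffer: 50mM HEPES pH 7.8, 0.5mM EDTA, 0.1 mg/ml BSA, 1mM TCEP, 0.01% Tween-20.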

[3] = molecular target: Luciferin 4-monooxygenase (Photinus pyralis) (UniProt P08659); experiment: Biochemical firefly luciferase enzyme assay for NPC (AID 624030);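 further: purified P. pyralis luciferase at 10 nM with luciferin and ATP substrate; 0% = DMSO and -100% = full luciferase inhibition by PTC124 control; nearly all actives have a fitted effect of over 70% in size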
In short: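 Counter-screen for direct inhibition of the luciferase enzyme by approved-drug library compounds, run at 10 nM enzyme in 50 mM Tris acetate (final). Luminescence was read within 5 min of enzyme-buffer addition and normalized to PTC124 versus DMSO (0%).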

[4] = S16 Schwann cell viability assay (CellTiter-Glo assay) (AID 624031);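 further: cellular ATP luminescence as a viability measure; plate controls were DMSO-treated cells for no effect and cell-free wells for full effect; nearly all actives have a fitted effect of over 70% in size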
In short: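 Native S16 rat Schwann cells, 500-750 cells/well in DMEM with 10% FBS, dosed with compound after overnight culture and incubated 24h at 37 degree Celsius/5% CO2. Viability by CellTiter-Glo luminescence; % activity normalized to no-cell wells and DMSO-treated cells.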

[5] = S16 Schwann cell PMP22 intronic element beta-lactamase assay (AID 624044; calls by dose curve; further: potency means the concentration at half of the fitted maximal effect; nearly all actives have a fitted effect of over 15% in size)
In short: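 Beta-lactamase reporter under a PMP22 intronic regulatory element in stable S16 rat Schwann cells; 24 h compound exposure. 460 nm blue signal normalized between DMSO (0%) and potassium clavulanate, with 535 nm FRET tracking viability; curves classed by r2 and response.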

[6] = molecular target: Furin (Homo sapiens) (UniProt P09958); experiment: Furin counterscreen qHTS for Zika virus inhibitors (AID 1347149);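 further: purified recombinant full-length human furin enzyme at 5 nM; fluorescence gain from furin cutting a BOC-RVRR-AMC peptide substrate over 15 min; top concentration of the series differs between compounds; plate controls were no-inhibitor control for no effect and no-enzyme control for full effect; nearly all actives have a fitted effect of over 70% in size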
In short: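 Counterscreen measures cleavage of 2 microM BOC-RVRR-AMC, below its ~15 microM Km, by 5 nM full-length human furin at pH 7.0 after a 15-min compound preincubation. Inhibition derives from the 15-min fluorescence increase at 37C.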

[7] = tested on: Zika virus NS2B-NS3 protease (unlinked); experiment: Optimization of GU AMC qHTS for Zika virus inhibitors: Unlinked NS2B-NS3 protease assay (AID 1347151);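 further: 0% = no-inhibitor control and -100% = no-enzyme control; nearly all actives have a fitted effect of over 80% in size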
In short: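 Noncovalent complex of NS2B hydrophilic domain and NS3 protease domain, 25 nM final, in 10 mM Tris-HCl pH 8.0, 0.01% Tween 20. AMC fluorescence change over 15 min at room temperature was fitted to a 4-parameter Hill equation.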

[8] = qHTS profiling for inhibitors of Plasmodium falciparum proliferation (AID 504749); further: nearly all actives have a fitted effect of over 60% in size; further: potency means the concentration at half of the fitted maximal effect;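 on activity, negative = inhibition: 0% = DMSO vehicle and full inhibition = artemisinin control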; settings: P. falciparum in erythrocytes, SYBR Green DNA, 72 h, at 28.7 µM (top of the series)
In short: (§1)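 Quantitative HTS: compounds pinned into medium, infected erythrocytes added (0.3% parasitemia, 2.5% hematocrit), 72 h culture at 37 C under 5% CO2. Saponin/Triton lysis with SYBR Green I, overnight RT, then fluorescence read.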

[9] = tested on: 3D7; experiment: as above; settings: P. falciparum in erythrocytes, SYBR Green DNA, 72 h; series mostly up to 28.7 µM
In short: as §1

[10] = tested on: AS120; experiment: as above; settings: P. falciparum in erythrocytes, SYBR Green DNA, 72 h; series mostly up to 28.7 µM
In short: as §1

[11] = tested on: ATS95; experiment: as above; settings: P. falciparum in erythrocytes, SYBR Green DNA, 72 h; series mostly up to 28.7 µM
In short: as §1

[12] = tested on: C2A; experiment: as above; settings: P. falciparum in erythrocytes, SYBR Green DNA, 72 h; series mostly up to 28.7 µM
In short: as §1

[13] = tested on: CP185; experiment: as above; settings: P. falciparum in erythrocytes, SYBR Green DNA, 72 h; series mostly up to 28.7 µM
In short: as §1

[14] = tested on: CP191; experiment: as above; settings: P. falciparum in erythrocytes, SYBR Green DNA, 72 h; series mostly up to 28.7 µM
In short: as §1

[15] = tested on: CP192; experiment: as above; settings: P. falciparum in erythrocytes, SYBR Green DNA, 72 h; series mostly up to 28.7 µM
In short: as §1

[16] = tested on: CP201; experiment: as above; settings: P. falciparum in erythrocytes, SYBR Green DNA, 72 h; series mostly up to 28.7 µM
In short: as §1

[17] = tested on: CP211; experiment: as above; settings: P. falciparum in erythrocytes, SYBR Green DNA, 72 h; series mostly up to 28.7 µM
In short: as §1

[18] = tested on: CP215; experiment: as above; settings: P. falciparum in erythrocytes, SYBR Green DNA, 72 h; series mostly up to 28.7 µM
In short: as §1

[19] = tested on: CP237; experiment: as above; settings: P. falciparum in erythrocytes, SYBR Green DNA, 72 h; series mostly up to 28.7 µM
In short: as §1

[20] = tested on: CP238; experiment: as above; settings: P. falciparum in erythrocytes, SYBR Green DNA, 72 h; series mostly up to 28.7 µM
In short: as §1

[21] = tested on: CP247; experiment: as above; settings: P. falciparum in erythrocytes, SYBR Green DNA, 72 h; series mostly up to 28.7 µM
In short: as §1

[22] = tested on: CP250; experiment: as above; settings: P. falciparum in erythrocytes, SYBR Green DNA, 72 h; series mostly up to 28.7 µM
In short: as §1

[23] = tested on: CP252; experiment: as above; settings: P. falciparum in erythrocytes, SYBR Green DNA, 72 h; series mostly up to 28.7 µM
In short: as §1

[24] = tested on: CP256; experiment: as above; settings: P. falciparum in erythrocytes, SYBR Green DNA, 72 h; series mostly up to 28.7 µM
In short: as §1

[25] = tested on: CP262; experiment: as above; settings: P. falciparum in erythrocytes, SYBR Green DNA, 72 h; series mostly up to 28.7 µM
In short: as §1

[26] = tested on: CP266; experiment: as above; settings: P. falciparum in erythrocytes, SYBR Green DNA, 72 h; series mostly up to 28.7 µM
In short: as §1

[27] = tested on: CP269; experiment: as above; settings: P. falciparum in erythrocytes, SYBR Green DNA, 72 h; series mostly up to 28.7 µM
In short: as §1

[28] = tested on: CP291; experiment: as above; settings: P. falciparum in erythrocytes, SYBR Green DNA, 72 h; series mostly up to 28.7 µM
In short: as §1

[29] = tested on: CP305; experiment: as above; settings: P. falciparum in erythrocytes, SYBR Green DNA, 72 h; series mostly up to 28.7 µM
In short: as §1

[30] = tested on: CP315; experiment: as above; settings: P. falciparum in erythrocytes, SYBR Green DNA, 72 h; series mostly up to 28.7 µM
In short: as §1

[31] = tested on: CP325; experiment: as above; settings: P. falciparum in erythrocytes, SYBR Green DNA, 72 h; series mostly up to 28.7 µM
In short: as §1

[32] = tested on: CP329; experiment: as above; settings: P. falciparum in erythrocytes, SYBR Green DNA, 72 h; series mostly up to 28.7 µM
In short: as §1

[33] = tested on: DFO2036; experiment: as above; settings: P. falciparum in erythrocytes, SYBR Green DNA, 72 h; series mostly up to 28.7 µM
In short: as §1

[34] = tested on: DIV30; experiment: as above; settings: P. falciparum in erythrocytes, SYBR Green DNA, 72 h; series mostly up to 28.7 µM
In short: as §1

[35] = tested on: Dd2; experiment: as above; settings: P. falciparum in erythrocytes, SYBR Green DNA, 72 h; series mostly up to 28.7 µM
In short: as §1

[36] = tested on: ECU; experiment: as above; settings: P. falciparum in erythrocytes, SYBR Green DNA, 72 h; series mostly up to 28.7 µM
In short: as §1

[37] = tested on: FAB9; experiment: as above; settings: P. falciparum in erythrocytes, SYBR Green DNA, 72 h; series mostly up to 28.7 µM
In short: as §1

[38] = tested on: HB3; experiment: as above; settings: P. falciparum in erythrocytes, SYBR Green DNA, 72 h; series mostly up to 28.7 µM
In short: as §1

[39] = tested on: JCK; experiment: as above; settings: P. falciparum in erythrocytes, SYBR Green DNA, 72 h; series mostly up to 28.7 µM
In short: as §1

[40] = tested on: PC15; experiment: as above; settings: P. falciparum in erythrocytes, SYBR Green DNA, 72 h; series mostly up to 28.7 µM
In short: as §1

[41] = tested on: PC26; experiment: as above; settings: P. falciparum in erythrocytes, SYBR Green DNA, 72 h; series mostly up to 28.7 µM
In short: as §1

[42] = tested on: PC49; experiment: as above; settings: P. falciparum in erythrocytes, SYBR Green DNA, 72 h; series mostly up to 28.7 µM
In short: as §1

[43] = tested on: SC27B; experiment: as above; settings: P. falciparum in erythrocytes, SYBR Green DNA, 72 h; series mostly up to 28.7 µM
In short: as §1

[44] = tested on: TAB113; experiment: as above; settings: P. falciparum in erythrocytes, SYBR Green DNA, 72 h; series mostly up to 28.7 µM
In short: as §1

[45] = tested on: TAB165; experiment: as above; settings: P. falciparum in erythrocytes, SYBR Green DNA, 72 h; series mostly up to 28.7 µM
In short: as §1

Sequence of Luciferin 4-monooxygenase (Photinus pyralis) (P08659 whole entry, looked up): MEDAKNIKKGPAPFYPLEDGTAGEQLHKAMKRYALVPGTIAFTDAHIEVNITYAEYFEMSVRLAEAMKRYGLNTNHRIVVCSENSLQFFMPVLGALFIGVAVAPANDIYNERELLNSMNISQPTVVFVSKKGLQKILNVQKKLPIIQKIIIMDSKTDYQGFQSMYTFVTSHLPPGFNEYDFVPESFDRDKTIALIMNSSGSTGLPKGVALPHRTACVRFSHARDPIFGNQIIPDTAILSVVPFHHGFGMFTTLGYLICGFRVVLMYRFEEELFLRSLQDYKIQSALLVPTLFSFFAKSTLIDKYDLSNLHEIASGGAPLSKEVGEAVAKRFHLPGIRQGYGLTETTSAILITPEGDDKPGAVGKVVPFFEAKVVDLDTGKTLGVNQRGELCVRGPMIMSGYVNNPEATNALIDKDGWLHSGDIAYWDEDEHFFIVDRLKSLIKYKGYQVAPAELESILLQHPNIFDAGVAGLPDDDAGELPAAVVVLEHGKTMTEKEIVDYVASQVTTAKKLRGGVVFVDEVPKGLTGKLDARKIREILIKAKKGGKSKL
Sequence of Ubiquitin carboxyl-terminal hydrolase 1 (Homo sapiens) (O94782 whole entry, looked up): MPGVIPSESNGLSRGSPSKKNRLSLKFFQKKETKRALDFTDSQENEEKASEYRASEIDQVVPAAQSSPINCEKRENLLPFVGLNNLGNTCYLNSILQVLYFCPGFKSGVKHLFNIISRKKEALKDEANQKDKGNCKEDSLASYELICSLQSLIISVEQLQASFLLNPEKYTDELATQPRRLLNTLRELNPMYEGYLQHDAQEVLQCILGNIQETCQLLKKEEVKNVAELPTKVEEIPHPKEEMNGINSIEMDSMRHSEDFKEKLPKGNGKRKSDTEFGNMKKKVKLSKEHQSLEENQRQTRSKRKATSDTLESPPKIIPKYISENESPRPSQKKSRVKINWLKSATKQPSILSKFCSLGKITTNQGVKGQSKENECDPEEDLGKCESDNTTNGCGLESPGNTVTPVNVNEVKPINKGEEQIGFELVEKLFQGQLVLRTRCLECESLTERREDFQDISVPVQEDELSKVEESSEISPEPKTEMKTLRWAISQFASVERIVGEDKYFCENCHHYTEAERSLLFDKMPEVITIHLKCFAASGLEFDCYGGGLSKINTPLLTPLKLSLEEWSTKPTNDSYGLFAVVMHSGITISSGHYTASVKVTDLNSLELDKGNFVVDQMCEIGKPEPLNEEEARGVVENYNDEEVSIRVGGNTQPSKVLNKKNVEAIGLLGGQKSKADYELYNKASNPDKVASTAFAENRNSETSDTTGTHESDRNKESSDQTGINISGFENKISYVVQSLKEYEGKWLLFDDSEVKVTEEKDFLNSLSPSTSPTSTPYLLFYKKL
Sequence of ATP-dependent 6-phosphofructokinase (Trypanosoma brucei brucei) (O15648 whole entry, looked up): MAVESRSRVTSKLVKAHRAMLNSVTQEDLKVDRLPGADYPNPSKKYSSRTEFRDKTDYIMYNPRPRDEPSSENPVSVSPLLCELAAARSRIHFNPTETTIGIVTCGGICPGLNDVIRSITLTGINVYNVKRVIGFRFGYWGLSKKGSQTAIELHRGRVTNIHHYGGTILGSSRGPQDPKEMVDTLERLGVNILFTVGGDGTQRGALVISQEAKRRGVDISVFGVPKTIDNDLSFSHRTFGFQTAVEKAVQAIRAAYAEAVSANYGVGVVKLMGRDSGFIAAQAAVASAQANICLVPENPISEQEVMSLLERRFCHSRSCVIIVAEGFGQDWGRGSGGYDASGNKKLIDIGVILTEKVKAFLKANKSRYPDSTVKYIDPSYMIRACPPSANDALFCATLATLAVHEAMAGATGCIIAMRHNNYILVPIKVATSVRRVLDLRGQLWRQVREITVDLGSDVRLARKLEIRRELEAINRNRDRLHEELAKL
Sequence of Furin (Homo sapiens) (P09958 whole entry, looked up): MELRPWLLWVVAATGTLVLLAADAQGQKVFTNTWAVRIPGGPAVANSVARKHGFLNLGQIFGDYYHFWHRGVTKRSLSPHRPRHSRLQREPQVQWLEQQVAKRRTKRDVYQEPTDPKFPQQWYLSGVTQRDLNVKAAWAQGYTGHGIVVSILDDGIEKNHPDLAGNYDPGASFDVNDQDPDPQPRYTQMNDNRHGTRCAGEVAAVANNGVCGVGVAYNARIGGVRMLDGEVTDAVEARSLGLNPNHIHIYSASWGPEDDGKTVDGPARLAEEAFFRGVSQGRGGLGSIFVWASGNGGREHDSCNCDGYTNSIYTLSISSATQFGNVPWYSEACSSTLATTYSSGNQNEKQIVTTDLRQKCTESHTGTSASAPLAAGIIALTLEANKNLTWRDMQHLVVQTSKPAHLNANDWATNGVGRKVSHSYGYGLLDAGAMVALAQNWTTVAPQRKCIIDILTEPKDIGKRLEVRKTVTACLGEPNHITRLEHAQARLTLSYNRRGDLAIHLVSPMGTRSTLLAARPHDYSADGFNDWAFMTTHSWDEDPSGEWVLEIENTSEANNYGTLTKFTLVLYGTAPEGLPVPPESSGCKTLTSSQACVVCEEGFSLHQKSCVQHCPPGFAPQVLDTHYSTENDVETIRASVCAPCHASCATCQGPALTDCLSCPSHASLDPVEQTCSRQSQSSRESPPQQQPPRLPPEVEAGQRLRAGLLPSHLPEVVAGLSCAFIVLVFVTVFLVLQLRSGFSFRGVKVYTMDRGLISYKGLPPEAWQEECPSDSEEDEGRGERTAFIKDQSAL

O=C1c2cccc3c2[C@@H](CCC3)CN1[C@@H]1CN2CCC1CC2
inactive: outcome [1] | Potency [2] | Potency [3] | outcome [4] | Potency [6] | Potency [7] | activity, negative = inhibition ([8]; parasite line A) -7.65% | activity, negative = inhibition ([8]; parasite line B) 6.33% | Potency [9] | Potency [10] | Potency [11] | Potency [12] | Potency [13] | Potency [14] | Potency [15] | Potency [16] | Potency [17] | Potency [18] | Potency [20] | Potency [21] | Potency [22] | Potency [23] | Potency [24] | Potency [25] | Potency [26] | Potency [27] | Potency [28] | Potency [29] | Potency [30] | Potency [31] | Potency [32] | Potency [33] | Potency [34] | Potency [36] | Potency [37] | Potency [38] | Potency [39] | Potency [40] | Potency [41] | Potency [42] | Potency [43] | Potency [44] | Potency [45]
active: Potency [5] 11.2 µM | Potency [19] 10 µM | Potency [35] 12.6 µM
